Test [1] is described as follows: inhibitors of TNFa-induced NFkB p65 translocation, primary screen, imaging, HUVEC, MLSMR starter and 10KST1 sets (AID 438;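 active = inhibition above 20% together with a positive visual image hit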;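 also: compound added about 3h40 before a 20 min TNFalpha stimulation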;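 as to inhibition: signal is the nuclear over cytoplasmic p65 intensity ratio per well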). The conditions noted are these: HUVEC TNFa-induced p65 nuclear translocation; cell count: measured here: nuclei count (cytotoxicity indicator), at 2.08 µM; inhibition: at 2 µM, stronger effect = higher value, 0% TNFa-plus-vehicle, 100% no-TNFa wells.
Test [2] in a line: reduction of polyQ htt aggregates in cells – imaging, exon1htt(103Q)mCFP cells, high-content imaging, primary screen (AID 483;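 active = visual image review flags a hit and inhibition of aggregation exceeds 20%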;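 also: compound exposure lasted 3 days before fixation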;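 as to nuclei count: percent of the per-plate median nuclei count of sample wells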). The conditions noted are these: exon1htt(103Q)mCFP cell line, aggregate imaging, at 2 µM; inhibition of aggregation: stronger effect = higher value; nuclei count: measured here: cell count, toxicity.
A short description of test [3]: endothelial E-selectin expression blockers – imaging, HUVEC, immunofluorescence, MLSMR starter and 10KST1 sets, primary screen (AID 487).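 As to inhibition: signal is fraction of cell area covered by stained E-selectin grains.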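 As to nuclei count: 100% = median nuclei count of all wells on the same plate.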 As to conditions: HUVEC TNFalpha-induced E-selectin immunofluorescence imaging, at 2 µM; inhibition: stronger effect = higher value; nuclei count: measured here: cell number, toxicity.
In test [4] the target is Voltage-gated potassium channel subunit beta-2 (Rattus norvegicus) (UniProt P62483). Nature of the test: inhibitors of rat Kvbeta2 reductase activity – biochemical, NADPH fluorescence, primary screen (AID 622;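 active = fluorescence slope higher than the sample average by over 3 SD, cut at about -0.22 in these data, passing the limit was not always enough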;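 also: slope of raw intensity against log time taken from 70 to 1610 s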). As to conditions: recombinant KvBeta, 4-cyanobenzaldehyde reduction, at 10 µM, stronger effect = higher value.
Test [5] has the same target. The test is described as follows: enhancers of rat Kvbeta2 NADPH turnover – biochemical, NADPH fluorescence, primary screen (AID 623;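 active = NADPH fluorescence slope more negative than the mean of all samples by about 3 SD, 99.7% confidence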;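 also: fluorescence intensity change per second fitted from 20 to 320 s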). The conditions noted are these: Recombinant KvBeta, NADPH fluorescence decrease slope, 10 min; at 10 µM; stronger effect = lower value.
The target of test [6] is Alpha-2C adrenergic receptor (Homo sapiens) (UniProt P18825). Nature of the test: compounds altering alpha2C-coupled GIRK flux – cell-based, HEK293 alpha2C/GIRK1/2, thallium flux, primary screen (AID 624;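 active = fluorescence slope after compound addition differing from the mean of all screened samples at 99.7% confidence, in either direction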;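 also: slope of fluorescence ratio to pre-addition baseline per second over 15 to 24 s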). The conditions noted are these: thallium flux BTC fluorescence, at 10 µM, actives lie on both sides.
Test [7] can be described thus: blockers of RIG-like receptor reporter activation – cell-based, Sendai virus stimulus, luciferase, 10K MLSCN set, TLR/RLR signaling modifier project, primary screen (AID 602276;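 active = inhibition at or above 50% at 10 µM; inactive = inhibition below 50%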;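 also: firefly luciferase from ISG56 promoter only with Renilla not read in this screen; 0% = Sendai virus plus DMSO and 100% = medium plus DMSO without virus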). As to conditions: HEK293 RL24 IRF3 luciferase reporter, at 10 µM, stronger effect = higher value. A general note: A reporter such as luciferase makes a cellular process visible.
The nature of test [8]: TLR3 IRF3 reporter activation blockers – cell-based, poly I:C stimulus, luciferase, 10K MLSCN set, primary screen (AID 602277;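 active = inhibition of the reporter signal at or above 50%; inactive = inhibition below 50%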). The conditions noted are these: HEK293-TLR3 RL24 IRF3 luciferase reporter, at 10 µM, stronger effect = higher value.

Calls of active or inactive are those of the source.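 The calls were made as follows, unless noted: active = visually confirmed hit in the image check and inhibition above 20%; inconclusive = visually confirmed hit but inhibition not above 20%; inactive = no visual hit in the image check.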

A word on the inhibition: it is the drop in the measured response relative to a control, in per cent.

Sequence of Alpha-2C adrenergic receptor (Homo sapiens) (P18825 whole entry, looked up): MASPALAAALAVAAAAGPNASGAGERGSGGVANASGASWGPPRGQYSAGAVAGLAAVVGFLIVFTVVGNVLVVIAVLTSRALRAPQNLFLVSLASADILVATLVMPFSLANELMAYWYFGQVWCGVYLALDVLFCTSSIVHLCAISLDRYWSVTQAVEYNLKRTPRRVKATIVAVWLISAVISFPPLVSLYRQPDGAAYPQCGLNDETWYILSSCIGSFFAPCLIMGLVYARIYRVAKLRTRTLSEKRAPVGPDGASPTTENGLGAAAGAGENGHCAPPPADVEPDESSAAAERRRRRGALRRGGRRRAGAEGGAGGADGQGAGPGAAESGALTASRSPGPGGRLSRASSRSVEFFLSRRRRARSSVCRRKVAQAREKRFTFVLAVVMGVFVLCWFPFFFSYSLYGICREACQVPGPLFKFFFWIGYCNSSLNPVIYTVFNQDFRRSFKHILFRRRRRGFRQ
Sequence of Voltage-gated potassium channel subunit beta-2 (Rattus norvegicus) (P62483 whole entry, looked up): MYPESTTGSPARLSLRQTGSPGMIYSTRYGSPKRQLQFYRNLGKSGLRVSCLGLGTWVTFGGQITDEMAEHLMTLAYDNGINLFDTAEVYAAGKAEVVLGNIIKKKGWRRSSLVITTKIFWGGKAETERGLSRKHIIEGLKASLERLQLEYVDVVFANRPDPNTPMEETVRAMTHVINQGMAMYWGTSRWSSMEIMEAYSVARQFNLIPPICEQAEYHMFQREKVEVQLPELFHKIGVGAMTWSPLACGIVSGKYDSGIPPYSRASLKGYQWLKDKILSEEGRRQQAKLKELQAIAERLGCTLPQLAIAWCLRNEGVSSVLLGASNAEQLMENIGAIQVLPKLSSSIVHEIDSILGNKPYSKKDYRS

As for `O=C1Nc2ccccc2OC1CC(=O)N1CCCC1` (centres undefined), the cell count in test [1] worked out at 491. The inhibition is -6.6% (inactive) in test [1], -105% (inactive) in test [3], 6.75% (inactive) in test [7] and 28.5% (inactive) in test [8]. The inhibition of aggregation in test [2] is 44.6% (active). Also, the nuclei count in test [2] was determined as 80.1%; in test [3] it was 115%. Also, the fluorescence slope in test [4] is -0.522 (inactive). Besides, in test [5], the NADPH fluorescence slope was -1.3e-05 (inactive). Besides, the slope in test [6] is 0.00582 (inactive).

On to `CC1CN(CC(O)COc2ccccc2C(C)(C)C)CC(C)O1` (centres undefined), for which the cell count in test [1] worked out at 609. Further, the inhibition in test [1] is -29.6% (inactive); in test [3], -32.5% (inactive); in test [7], 10.2% (inactive); in test [8] it was 23.2% (inactive). In addition, the inhibition of aggregation in test [2] was -10.6% (inactive). For the same molecule, the nuclei count in test [2] came out at 108%; in test [3], 101%. For the same molecule, the fluorescence slope in test [4] is -0.509 (inactive). Further, in test [5], the NADPH fluorescence slope is 1.1e-05 (inactive). In addition, the slope in test [6] is 0.00559 (inactive).

With `Nc1nnc(SCc2cc3c(cc2Cl)OCO3)s1`, the cell count in test [1] came to 379. For the same molecule, the inhibition is 7.6% (inactive) in test [1], -30.6% (inactive) in test [3], 0.13% (inactive) in test [7] and 9.87% (inactive) in test [8]. Besides, the inhibition of aggregation in test [2] is -3.1% (inactive). The nuclei count worked out at 110% in test [2] and 111% in test [3]. In test [4], the fluorescence slope was -0.477 (inactive). Besides, the NADPH fluorescence slope in test [5] was -6.6e-05 (inactive). The slope in test [6] was 0.00689 (inactive).

For `COCCNC(=O)CN1C(=O)CSc2ncccc21`, the cell count in test [1] is 673. The inhibition in test [1] is -6.7% (inactive); in test [3], -62.1% (inactive); in test [7], 11.1% (inactive); in test [8], 28.9% (inactive). The inhibition of aggregation in test [2] is -43.1% (inactive). Further, the results for the nuclei count in test [2] and in test [3] were 115% and 117%, respectively. Moreover, the fluorescence slope in test [4] is -0.413 (inactive). In addition, in test [5], the NADPH fluorescence slope is -1.6e-05 (inactive). In addition, in test [6], the slope is 0.00576 (inactive).

`CSc1ccccc1N=CC1=C(O)CC(C)(C)CC1=O`: in test [1], the cell count was determined as 483. Also, the inhibition in test [1] was 7.1% (inactive); in test [3] it was -4.9% (inactive); in test [7], 5.59% (inactive); in test [8], 17.7% (inactive). Moreover, the inhibition of aggregation in test [2] was 2.4% (inactive). Also, the results for the nuclei count in test [2] and in test [3] were 104% and 119%, respectively. Besides, the fluorescence slope in test [4] was -0.461 (inactive). For the same molecule, the NADPH fluorescence slope in test [5] was -0.000148 (inactive). The slope in test [6] is 0.00576 (inactive).

On to `CC(=O)OC1c2ccccc2C(=O)N1c1ccccc1C` (centres undefined), for which the cell count in test [1] stood at 590. The inhibition in test [1] is 9% (inactive); in test [3], -51.8% (inactive); in test [7], 10.3% (inactive); in test [8], 22.9% (inactive). For the same molecule, the inhibition of aggregation in test [2] was -20.1% (inactive). Also, the nuclei count in test [2] is 85.9%; in test [3], 115%. Moreover, the fluorescence slope in test [4] is -0.586 (inactive). Besides, in test [5], the NADPH fluorescence slope is -1.7e-05 (inactive). For the same molecule, the slope in test [6] is 0.00543 (inactive).

In the case of `CC(C)C(C(=O)Nc1ccc2c(c1)OCCO2)N1C(=O)c2ccccc2C1=O` (centres undefined), the cell count in test [1] was 552. The inhibition is -4.3% (inactive) in test [1], -63.7% (inactive) in test [3], 2.16% (inactive) in test [7] and 12.8% (inactive) in test [8]. In addition, the inhibition of aggregation in test [2] was 7% (inactive). The nuclei count in test [2] stood at 104%; in test [3] it was 147%. Also, the fluorescence slope in test [4] was -0.3 (inactive). The NADPH fluorescence slope in test [5] was 1.8e-07 (inactive). In addition, the slope in test [6] was 0.00511 (inactive).

On to `CS(=O)(=O)N(Cc1nc2sc3c(c2c(=O)[nH]1)CCCC3)C1CCCCC1`, for which the cell count in test [1] was determined as 352. In addition, the inhibition was 0.8% (inactive) in test [1], -6.2% (inactive) in test [3], 4.56% (inactive) in test [7] and 14.4% (inactive) in test [8]. Besides, the inhibition of aggregation in test [2] is -9.4% (inactive). Further, the nuclei count in test [2] worked out at 106%; in test [3] it was 110%. The fluorescence slope in test [4] is -0.612 (inactive). The NADPH fluorescence slope in test [5] was -4.9e-05 (inactive). Also, the slope in test [6] is 0.00352 (inactive).

Regarding `CC(CCC(=O)Nc1nncs1)C(=O)O` (centres undefined), the cell count in test [1] stood at 527. Also, the inhibition was -0.8% (inactive) in test [1], -52.1% (inactive) in test [3], 9.72% (inactive) in test [7] and 20.3% (inactive) in test [8]. Also, the inhibition of aggregation in test [2] is 1.4% (inactive). In addition, the nuclei count in test [2] is 97%; in test [3] it was 123%. Besides, the fluorescence slope in test [4] was -0.535 (inactive). Besides, the NADPH fluorescence slope in test [5] is -5.2e-05 (inactive). Further, the slope in test [6] is 0.00611 (inactive).

As for `Cc1cccc(-c2cc3nc(C)cc(NCCCN(C)C)n3n2)c1`, in test [1], the cell count was 399. Moreover, the inhibition in test [1] is -0.5% (inactive); in test [3], -44.2% (inactive); in test [7] it was 21% (inactive); in test [8], 9.1% (inactive). Further, the inhibition of aggregation in test [2] is -9.4% (inactive). Further, the nuclei count in test [2] turned out to be 114%; in test [3], 98.7%. Also, in test [4], the fluorescence slope was -0.56 (inactive). The NADPH fluorescence slope in test [5] is -7.5e-05 (inactive). In addition, the slope in test [6] is 0.00413 (inactive).

Consider `COc1cc2c(=O)nc3n(c2cc1OC)C(c1ccccc1)N=C(N)N3` (centres undefined), for which the cell count in test [1] is 398. Also, the inhibition was -11.9% (inactive) in test [1], 0.3% (inactive) in test [3], 17.6% (inactive) in test [7] and 23.9% (inactive) in test [8]. Besides, the inhibition of aggregation in test [2] was 17.7% (inactive). Also, the nuclei count in test [2] was 86.3%; in test [3], 98.2%. Further, the fluorescence slope in test [4] was -0.312 (inactive). For the same molecule, the NADPH fluorescence slope in test [5] was -2.8e-05 (inactive). Moreover, the slope in test [6] is 0.00451 (inactive).

In the case of `COc1cc(C(=O)Nc2cccc(-c3nncn3C)c2)cc(OC)c1OC`, the cell count in test [1] came to 416. Further, the inhibition in test [1] was 7.6% (inactive); in test [3], -52.3% (inactive); in test [7], 14.3% (inactive); in test [8] it was 14.5% (inactive). In addition, the inhibition of aggregation in test [2] was 22.2% (inactive). The nuclei count in test [2] was found to be 76.5%; in test [3], 102%. For the same molecule, the fluorescence slope in test [4] was -0.303 (inactive). In addition, the NADPH fluorescence slope in test [5] was -2.8e-05 (inactive). The slope in test [6] is 0.00614 (inactive).

Consider `CC(C)CC(c1nnnn1CC1CCCO1)N1CCN(Cc2ccc3c(c2)OCO3)CC1` (centres undefined), for which the cell count in test [1] was 474. Also, the inhibition in test [1] is 1% (inactive); in test [3] it was -21.2% (inactive); in test [7], -28.6% (inactive); in test [8] it was 25% (inactive). The inhibition of aggregation in test [2] was -18.9% (inactive). Moreover, the nuclei count in test [2] worked out at 129%; in test [3], 111%. The fluorescence slope in test [4] was -0.472 (inactive). For the same molecule, the NADPH fluorescence slope in test [5] was -3.8e-05 (inactive). Moreover, in test [6], the slope is 0.00652 (inactive).

On to `COc1ccc(S(=O)(=O)NCC(c2cccnc2)N2CCN(c3ccc(F)cc3)CC2)cc1C` (centres undefined), for which, in test [1], the cell count was 234. The inhibition in test [1] was -19.1% (inactive); in test [3] it was 19.6% (inactive); in test [7] it was 13.6% (inactive); in test [8], 27.2% (inactive). Besides, in test [2], the inhibition of aggregation was -4.9% (inactive). Further, the nuclei count in test [2] turned out to be 56.8%; in test [3] it was 87.7%. Moreover, the fluorescence slope in test [4] was -0.447 (inactive). In addition, the NADPH fluorescence slope in test [5] is 1.7e-05 (inactive). In test [6], the slope is 0.00574 (inactive).

The values are drawn from PubChem BioAssay.
